Experimental data taken from PubChem BioAssay AID1159580 (chemical genetic matrix, 2015).
Values joined by “and” are separate entries in the source; they are usually repeats but may differ in a detail not shown here. Equal values may be shown once. Among all 5,500 compounds or so, about 2,000 (36%) were called active. Not shown: some 18% with an inconclusive outcome. Cut-off read from the data, not from the text of the source: active = normalized growth mostly below about 0.91 (no sharp cut-off); inconclusive = no clear call, values can overlap the other calls; inactive = mostly above about 0.92. Some of the results follow.

Assay: chemical genetic growth profiling, strain panel (AID 1159580);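 note: tested at 20 µM; growth read once vehicle control cultures reached saturation at 30 °C; 1 = growth at the plate median or of vehicle wells; lower values mean less growth of the strain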
Conditions: S. cerevisiae deletion strains, growth OD

Measured: normalized growth

CC(=O)OCC(=O)[C@@]1(O)CCC2C3CCC4=CC(=O)CC[C@]4(C)C3C(=O)C[C@@]21C (stereo not given in full)
inactive: locus YAL021C, strain ccr4, stronger effect = lower value 0.988 | locus YAL026C, strain drs2, stronger effect = lower value 1.01 | locus YAL030W, strain snc1, stronger effect = lower value 0.985 | locus YBL061C, strain skt5, stronger effect = lower value 0.965 | locus YBR009C, strain hhf1, stronger effect = lower value 0.998 | locus YBR021W, strain FUR4, stronger effect = lower value 1.01 | locus YBR023C, strain chs3, stronger effect = lower value 0.989 | locus YBR171W, strain sec66, stronger effect = lower value 0.969 | locus YBR229C, strain ROT2, stronger effect = lower value 1.01 | locus YBR231C, strain swc5, stronger effect = lower value 0.951 | locus YBR279W, strain paf1, stronger effect = lower value 0.997 | locus YCL011C, strain gbp2, stronger effect = lower value 1.01 | locus YCL016C, strain dcc1, stronger effect = lower value 1.02 | locus YCL029C, strain bik1, stronger effect = lower value 1.03 | locus YCL061C, strain MRC1, stronger effect = lower value 0.982 | locus YCL069W, strain vba3, stronger effect = lower value 0.98 | locus YCR088W, strain abp1, stronger effect = lower value 0.98 | locus YDL005C, strain med2, stronger effect = lower value 0.973 | locus YDL035C, strain GPR1, stronger effect = lower value 1 | locus YDL040C, strain nat1, stronger effect = lower value 0.963 | locus YDL074C, strain BRE1, stronger effect = lower value 1.01 | locus YDL101C, strain DUN1, stronger effect = lower value 1.01 | locus YDL134C, strain PPH21, stronger effect = lower value 1 | locus YDL185W, strain tfp1, stronger effect = lower value 1.03 | locus YDL192W, strain arf1, stronger effect = lower value 1.03 | locus YDR001C, strain nth1, stronger effect = lower value 0.974 | locus YDR069C, strain doa4, stronger effect = lower value 0.98 | locus YDR101C, strain arx1, stronger effect = lower value 1.02 | locus YDR137W, strain rgp1, stronger effect = lower value 1 | locus YDR159W, strain sac3, stronger effect = lower value 0.963 | locus YDR162C, strain NBP2, stronger effect = lower value 1.01 | locus YDR195W, strain ref2 0.913 | locus YDR297W, strain sur2, stronger effect = lower value 0.989 | locus YDR318W, strain mcm21, stronger effect = lower value 1.01 | locus YDR334W, strain swr1, stronger effect = lower value 0.968 | locus YDR335W, strain msn5, stronger effect = lower value 0.969 | locus YDR388W, stronger effect = lower value 1.03 | locus YDR392W, strain spt3, stronger effect = lower value 1.04 | locus YDR502C, strain sam2, stronger effect = lower value 1.04 | locus YEL003W, strain gim4, stronger effect = lower value 0.968 | locus YEL037C, strain rad23, stronger effect = lower value 0.976 | locus YEL061C, strain CIN8 (second series), stronger effect = lower value 0.983 | locus YEL061C, strain CIN8, stronger effect = lower value 1.01 | locus YER015W, strain faa2, stronger effect = lower value 0.992 | locus YER016W, strain bim1, stronger effect = lower value 0.988 | locus YER110C, stronger effect = lower value 1.04 | locus YER111C, strain swi4, stronger effect = lower value 0.971 | locus YER155C, strain BEM2 (second series), stronger effect = lower value 0.97 | locus YER155C, strain BEM2, stronger effect = lower value 1 | locus YER167W, strain BCK2, stronger effect = lower value 1.01 | locus YFR010W, strain ubp6, stronger effect = lower value 0.977 | locus YGL078C, strain dbp3, stronger effect = lower value 1.03 | locus YGL086W, strain mad1, stronger effect = lower value 0.994 | locus YGL167C, strain pmr1, stronger effect = lower value 0.952 | locus YGL173C, strain kem1, stronger effect = lower value 0.955 | locus YGL227W, strain vid30, stronger effect = lower value 0.983 | locus YGL240W, strain doc1, stronger effect = lower value 0.962 | locus YGL248W, strain PDE1, stronger effect = lower value 1.02 | locus YGL253W, strain hxk2, stronger effect = lower value 0.981 | locus YGR135W, strain pre9, stronger effect = lower value 1.03 | locus YGR252W, strain gcn5, stronger effect = lower value 1.05 | locus YHR013C, strain ard1, stronger effect = lower value 0.991 | locus YHR027C, strain rpn1, stronger effect = lower value 1 | locus YHR030C, strain SLT2, stronger effect = lower value 1 and 0.999 | locus YHR079C, strain IRE1 (second series), stronger effect = lower value 1.03 | locus YHR079C, strain IRE1, stronger effect = lower value 0.996 | locus YHR094C, strain hxt1, stronger effect = lower value 1.02 | locus YHR129C, strain ARP1, stronger effect = lower value 1 | locus YHR142W, strain chs7, stronger effect = lower value 0.978 | locus YHR200W, strain rpn10, stronger effect = lower value 1.03 | locus YIL066C, strain RNR3, stronger effect = lower value 1.01 | locus YIL073C, strain SPO22, stronger effect = lower value 1.06 | locus YIL125W, strain kgd1, stronger effect = lower value 1.02 | locus YIR030C, strain dcg1, stronger effect = lower value 1.03 | locus YJL092W, strain hpr5, stronger effect = lower value 0.968 | locus YJL095W, strain BCK1 (second series), stronger effect = lower value 0.992 | locus YJL095W, strain BCK1, stronger effect = lower value 1.02 | locus YJL115W, strain asf1, stronger effect = lower value 0.985 | locus YJL129C, strain trk1, stronger effect = lower value 0.922 | locus YJL134W, strain LCB3, stronger effect = lower value 1.01 | locus YJL154C, strain vps35, stronger effect = lower value 0.963 | locus YJL164C, strain tpk1, stronger effect = lower value 1 | locus YJL166W, strain qcr8, stronger effect = lower value 0.966 | locus YJL168C, strain set2, stronger effect = lower value 1.03 | locus YJL187C, strain SWE1 (second series), stronger effect = lower value 1.01 | locus YJR043C, strain POL32, stronger effect = lower value 0.993 | locus YJR066W, strain TOR1, stronger effect = lower value 0.973 | locus YJR075W, strain HOC1, stronger effect = lower value 1.01 | locus YKL009W, strain mrt4, stronger effect = lower value 1.02 | locus YKL068W, stronger effect = lower value 1.02 | locus YKL085W, strain MDH1 (second series), stronger effect = lower value 1.02 | locus YKL085W, strain MDH1, stronger effect = lower value 1.02 | locus YKL160W, strain elf1, stronger effect = lower value 0.961 | locus YKR001C, strain vps1, stronger effect = lower value 1.04 | locus YKR026C, strain gcn3, stronger effect = lower value 0.974 | locus YKR091W, strain srl3, stronger effect = lower value 0.974 | locus YLL001W, strain dnm1, stronger effect = lower value 0.93 | locus YLL026W, stronger effect = lower value 0.994 | locus YLL041C, strain sdh2, stronger effect = lower value 0.98 | locus YLR027C, strain aat2, stronger effect = lower value 0.961 | locus YLR039C, strain RIC1, stronger effect = lower value 1 | locus YLR058C, strain SHM2, stronger effect = lower value 1.01 | locus YLR102C, strain apc9, stronger effect = lower value 1.03 | locus YLR113W, strain HOG1, stronger effect = lower value 0.986 | locus YLR221C, strain rsa3, stronger effect = lower value 1.01 | locus YLR258W, strain gsy2, stronger effect = lower value 0.995 | locus YLR262C, strain YPT6 (second series), stronger effect = lower value 0.951 | locus YLR262C, strain YPT6, stronger effect = lower value 1.05 | locus YLR268W, strain sec22, stronger effect = lower value 1.04 | locus YLR320W, strain mms22, stronger effect = lower value 0.993 | locus YLR330W, strain CHS5, stronger effect = lower value 1.01 | locus YLR342W, strain FKS1 (second series), stronger effect = lower value 0.987 | locus YLR342W, strain FKS1, stronger effect = lower value 0.963 | locus YLR357W, strain rsc2, stronger effect = lower value 0.974 | locus YLR370C, strain arc18, stronger effect = lower value 0.973 | locus YLR371W, strain rom2, stronger effect = lower value 1.02 | locus YLR384C, strain iki3, stronger effect = lower value 0.974 | locus YLR418C, strain cdc73, stronger effect = lower value 1.08 | locus YML016C, strain PPZ1, stronger effect = lower value 1.01 | locus YML032C, strain rad52, stronger effect = lower value 1.04 | locus YML120C, strain ndi1, stronger effect = lower value 0.967 | locus YML124C, strain tub3, stronger effect = lower value 1.03 | locus YMR058W, strain fet3, stronger effect = lower value 0.971 | locus YMR078C, strain ctf18, stronger effect = lower value 1.04 | locus YMR125W, strain sto1, stronger effect = lower value 0.988 | locus YMR129W, stronger effect = lower value 0.991 | locus YMR205C, strain PFK2, stronger effect = lower value 0.983 | locus YMR223W, strain ubp8, stronger effect = lower value 1.04 | locus YMR231W, strain pep5, stronger effect = lower value 0.972 | locus YMR263W, strain SAP30, stronger effect = lower value 1.01 | locus YMR307W, strain GAS1, stronger effect = lower value 0.923 | locus YNL067W, strain RPL9B, stronger effect = lower value 1.01 | locus YNL071W, strain lat1, stronger effect = lower value 1.01 | locus YNL153C, strain GIM3, stronger effect = lower value 1.01 | locus YNL183C, strain NPR1, stronger effect = lower value 0.953 | locus YNL209W, strain ssb2, stronger effect = lower value 0.998 | locus YNL233W, strain BNI4, stronger effect = lower value 1.01 | locus YNL248C, strain rpa49, stronger effect = lower value 1 | locus YNL250W, strain rad50, stronger effect = lower value 1.05 | locus YNL271C, strain bni1, stronger effect = lower value 1.04 | locus YNL298W, strain CLA4, stronger effect = lower value 1.02 | locus YNL307C, strain MCK1, stronger effect = lower value 1.02 | locus YNL322C, strain KRE1 (second series), stronger effect = lower value 0.969 | locus YNL322C, strain KRE1, stronger effect = lower value 1.01 | locus YNR049C, strain mso1, stronger effect = lower value 0.977 | locus YNR052C, strain pop2, stronger effect = lower value 1.02 | locus YOL012C, strain htz1 1.93 | locus YOL147C, strain pex11, stronger effect = lower value 1.04 | locus YOR001W, strain rrp6, stronger effect = lower value 0.951 | locus YOR061W, strain CKA2, stronger effect = lower value 1.01 | locus YOR069W, strain VPS5, stronger effect = lower value 1.01 | locus YOR070C, strain gyp1, stronger effect = lower value 0.993 | locus YOR080W, strain dia2, stronger effect = lower value 0.956 | locus YOR083W, strain WHI5, stronger effect = lower value 0.959 | locus YOR106W, strain vam3, stronger effect = lower value 0.966 | locus YOR136W, strain idh2, stronger effect = lower value 1.03 | locus YOR144C, strain elg1, stronger effect = lower value 1.02 | locus YOR184W, strain ser1, stronger effect = lower value 1.05 | locus YOR231W, strain MKK1, stronger effect = lower value 0.995 | locus YOR265W, strain rbl2, stronger effect = lower value 0.991 | locus YOR270C, strain vph1, stronger effect = lower value 0.978 | locus YOR290C, strain snf2, stronger effect = lower value 1.01 | locus YOR316C, strain cot1, stronger effect = lower value 1.03 | locus YPL051W, strain arl3, stronger effect = lower value 0.989 | locus YPL055C, strain LGE1, stronger effect = lower value 1 | locus YPL078C, strain atp4, stronger effect = lower value 0.933 | locus YPL106C, strain sse1, stronger effect = lower value 1.02 | locus YPL240C, strain hsp82, stronger effect = lower value 0.984 | locus YPL241C, strain CIN2, stronger effect = lower value 1 | locus YPL256C, strain CLN2, stronger effect = lower value 0.962 | locus YPR119W, strain clb2, stronger effect = lower value 1.03 | locus YPR141C, strain kar3, stronger effect = lower value 1.04 | locus YPR163C, strain tif3, stronger effect = lower value 1.05 | locus YPR167C, strain met16, stronger effect = lower value 1.03 | strain wtn01, stronger effect = lower value 1.04
